# In all, about 310,000 compounds went through this assay and about 14,000 (4.5%) showed an effect of 50% or more. The effect is printed as a negative number. This excerpt belongs to a sample that is enriched for strong results.
# Target: human ether-à-go-go-related gene (hERG) potassium channel (human, UniProt Q12809)
# Test: primary screen, population patch clamp on CHO cells stably expressing hERG; higher = less effect of the substance
# 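Further: peak tail current of the secondary pulse compared with the same well before compound.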
# Sequence of human ether-à-go-go-related gene (hERG) potassium channel (Q12809 whole entry, looked up): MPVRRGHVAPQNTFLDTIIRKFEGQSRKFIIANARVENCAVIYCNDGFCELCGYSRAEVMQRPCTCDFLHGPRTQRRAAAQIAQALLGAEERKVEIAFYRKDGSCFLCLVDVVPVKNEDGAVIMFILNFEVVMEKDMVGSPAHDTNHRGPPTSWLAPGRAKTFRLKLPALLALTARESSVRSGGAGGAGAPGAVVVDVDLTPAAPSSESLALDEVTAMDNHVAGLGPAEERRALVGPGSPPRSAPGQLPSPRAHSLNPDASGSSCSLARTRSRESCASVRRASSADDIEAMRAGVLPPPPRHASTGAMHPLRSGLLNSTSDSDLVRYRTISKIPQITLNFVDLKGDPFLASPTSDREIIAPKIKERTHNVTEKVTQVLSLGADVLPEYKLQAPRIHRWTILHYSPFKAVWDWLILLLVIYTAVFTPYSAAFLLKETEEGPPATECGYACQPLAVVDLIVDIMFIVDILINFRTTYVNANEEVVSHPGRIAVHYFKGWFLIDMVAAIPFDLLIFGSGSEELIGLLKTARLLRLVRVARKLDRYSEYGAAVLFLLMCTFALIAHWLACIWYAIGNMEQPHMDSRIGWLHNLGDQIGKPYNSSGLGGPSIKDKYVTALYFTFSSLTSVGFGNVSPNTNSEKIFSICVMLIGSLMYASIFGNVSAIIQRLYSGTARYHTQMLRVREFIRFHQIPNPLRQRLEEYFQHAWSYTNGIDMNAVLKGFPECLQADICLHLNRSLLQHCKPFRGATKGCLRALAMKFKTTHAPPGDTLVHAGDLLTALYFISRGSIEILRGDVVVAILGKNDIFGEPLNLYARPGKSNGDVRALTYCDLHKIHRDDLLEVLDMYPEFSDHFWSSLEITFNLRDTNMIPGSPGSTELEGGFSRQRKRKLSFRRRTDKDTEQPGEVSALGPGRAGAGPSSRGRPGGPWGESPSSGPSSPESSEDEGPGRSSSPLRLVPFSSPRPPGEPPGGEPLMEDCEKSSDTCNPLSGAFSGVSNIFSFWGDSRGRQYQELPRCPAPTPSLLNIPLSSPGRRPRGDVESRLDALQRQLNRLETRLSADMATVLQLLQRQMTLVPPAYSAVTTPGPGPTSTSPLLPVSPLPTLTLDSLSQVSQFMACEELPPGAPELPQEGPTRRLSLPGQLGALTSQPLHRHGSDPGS
row,SMILES,"hERG current change (%, negative = inhibition) at 10uM [%]"
1,CCOc1ccc(CCNc2nc3c(c(=O)n(C)c(=O)n3C)n2CC)cc1OCC,3.1
2,CCCCCC(O)(CCN1CCCCC1)c1ccccc1.Cl (stereo not shown),-82.4
3,CCN(CC)CCCNC(=O)Cn1ncc2c(=O)oc3ccc(C)cc3c21,-7.17
4,COc1cc(OC)c(OC)cc1CNCCc1cccc(F)c1.O=C(O)C(=O)O,-15.2
5,Cc1nn(C)c(C)c1S(=O)(=O)N(CC(=O)NCc1cccs1)c1ccc(C(C)C)cc1,9.79
6,CC(C)CC(NC(=O)C1CCC(C)CC1)C(=O)NCc1ccccn1 (stereo not shown),18
7,Cc1ccc(NCC(=O)N/N=C/c2c[nH]c3ccccc23)cc1,11.4
8,Cc1c(C=O)c2ccccc2n1Cc1ccc([N+](=O)[O-])cc1,-78.1
9,O=C(c1ccc(Cl)cc1)N1N=C(c2ccccn2)CC1(O)C(F)(F)F (stereo not shown),-13.6
10,CC(OC(=O)C1CCC(=O)N1)C(=O)Nc1cc(Cl)cc(Cl)c1 (stereo not shown),2.72
11,O=C(c1cc(-c2ccccc2)nn1CC1CC(c2cccnc2)=NO1)N1CCOCC1 (stereo not shown),-4.25
12,Nc1nc(Nc2ccccc2)nc(NC2CCCCC2)c1[N+](=O)[O-],18.9
13,O=C(c1ccccc1)c1ccccc1N/C=C/c1nnnn1-c1ccccc1,1.11
14,CCOC(=O)C1(Cc2cccc(OC)c2)CCN(Cc2cccc(OCC)c2O)CC1,-56.8
15,Cc1cccc(C(=O)NC(=S)NNC(=O)c2cccs2)c1,17.2
16,OCCN(CCCn1c(C(F)(F)F)nc2ccccc21)c1nc(CN2CCCCC2)cs1,-19
17,CC(=O)c1cnc2n(c1=O)CCS2,27.8
18,COc1ccc(S(=O)(=O)N2CCOCC2)cc1NC(=O)c1sccc1C,-3.22
19,COc1cc(OC)c(C(=O)NCCCn2ccnc2)cc1OC.Cl,13
20,O=C(NCc1ccco1)c1cc(-c2ccccc2)nn1CC1CC(c2cccnc2)=NO1 (stereo not shown),-63.9
21,OCCN1CCN(CC#CCC(c2ccccc2)c2ccccc2)CC1,-22.9
22,Cc1ccc(/C=N/NC(=O)c2cc(C)oc2C)cc1,4.58
23,O=C(O)/C=C\c1cccc(-n2cnnn2)c1,-1.3
24,CCCCNC(=O)C1CCN(Cc2ccc(OCc3ccccc3)c(OC)c2)CC1.O=C(O)C(=O)O,-67.2

row,SMILES,"hERG current change (%, negative = inhibition) at 10uM [%]"
1,CCOc1ccc(S(=O)(=O)NCCC(=O)NCc2ccco2)cc1,-0.369
2,CCOCCCNS(=O)(=O)c1ccc(NC(=O)N2c3ccccc3Sc3ccccc32)cc1,3.13
3,Cc1cccc(C(=O)N2CCN(Cc3nc4sc5c(c4c(=O)[nH]3)CCCC5)CC2)c1,-58.4
4,O=C(COc1ccccc1)Nc1nnc(COc2ccccc2)s1,4.24
5,Cc1cc(C)n2cc(CSc3ccccn3)nc2n1,13.6
6,N#C/C(=C\c1c(F)cccc1Cl)S(=O)(=O)c1ccccn1,3.15
7,COc1ccc2cc(C(=O)OC(C)C)sc(=O)c2c1OC,2.45
8,CCOC(=O)c1oc2ccccc2c1NC(=O)c1cc(OC)cc(OC)c1,7.29
9,O=c1ccc(-c2ccc(S(=O)(=O)N3CCN(c4cccc(Cl)c4)CC3)o2)n[nH]1,10
10,CCCN(CCC)CCCNC(=O)c1ccc(CS(=O)(=O)c2c(Cl)cccc2Cl)o1,-73.1
11,Cn1cnnc1SCC(=O)Nc1ccccc1Sc1ccccc1,-16.7
12,CN(C)C1=NC[C@H](Cc2ccccc2)N1CCCC1CCCCC1,-70.8
13,O=C(NCC1CCCO1)c1cn(Cc2ccccc2)nc1-c1ccccc1 (stereo not shown),-0.0253
14,COc1cc(/C=N/O)ccc1OCc1ccc([N+](=O)[O-])cc1,-23.5
15,CN(c1ccccc1)S(=O)(=O)c1ccc(Cl)c(C(=O)NC2=NCCS2)c1,9.14
16,CCOCCCn1c(SCC(=O)Nc2cccc(OC)c2)nc2ccccc2c1=O,-58.4
17,COc1cccc(OC)c1C(=O)Nc1c(C(=O)N2CCN(C)CC2)oc2ccccc12,-29.1
18,CC(=O)n1cc(/C=N/NC(N)=S)c2ccccc21,-18.4
19,CN1C(=O)C(=Cc2ccc(N3CCCCCC3)cc2)C(=O)N(C)C1=O,13.1
20,O=C(O)CCC(=O)N1N=C(c2cccs2)CC1c1cccc([N+](=O)[O-])c1 (stereo not shown),20
21,COc1ccc(CCC(=O)Nc2cc(S(=O)(=O)N3CCOCC3)ccc2OC(C)C)cc1,-34.8
22,Cc1ccc(C)c(N(C)S(=O)(=O)c2cccc3nsnc23)c1,-18.4
23,O=C(CSc1nnnn1-c1cccc2ccccc12)N1CCOCC1,-25
24,O=C(C[n+]1ccccc1)Nc1nc2ccccc2s1.[Cl-],0.223

row,SMILES,"hERG current change (%, negative = inhibition) at 10uM [%]"
1,COc1cccc(N2CCN(C(=O)CN(C)S(=O)(=O)c3ccc4c(c3)c(=O)n(C)c(=O)n4C)CC2)c1,-10.8
2,COc1cc2ccccc2cc1C(=O)N1CCN(c2ccccc2O)CC1,-59.7
3,CCS(=O)(=O)Nc1ccc(Cc2ccncc2)cc1,-0.00702
4,O=C(O)c1ccc[nH]c1=S,10.3
5,O=C(O)c1ccc(Cl)c(S(=O)(=O)N(Cc2ccccc2)c2ccccc2)c1,7.76
6,COc1cccc(OCCCCN2CCCCC2)c1,-8.36
7,Cc1ccc(/C=C/C(=O)NCCCN2CCN(CCCNC(=O)/C=C/c3ccc(C)o3)CC2)o1,-78.3
8,O=C(c1cccnc1)N1C2C=CC(C2)C1(C(F)(F)F)C(F)(F)F (stereo not shown),14.6
9,Cc1sc2ncn(CC(=O)NCCCC(=O)N3CCN(c4ccccc4F)CC3)c(=O)c2c1C,-20.9
10,Cc1ccc2sc(NNC(=O)c3cc(-c4cccs4)nc4ccccc34)nc2c1C,16.3
11,NS(=O)(=O)c1ccc(NCCCn2ccnc2)c([N+](=O)[O-])c1,8.43
12,COC(=O)c1cc(S(=O)(=O)N2CCN(c3ccc([N+](=O)[O-])cc3)CC2)c[nH]1,-53.9
13,CC(=O)OC(C(=O)NC1CCCCC1)c1ccncc1 (stereo not shown),-11.7
14,Cc1cc(C(=O)N2CCc3c([nH]c4ccccc34)C2c2c(F)cccc2Cl)no1 (stereo not shown),5.46
15,O=C(C1CCCN(S(=O)(=O)c2ccc(F)cc2)C1)N1CCCCCC1 (stereo not shown),-24
16,N#CCOC(=O)c1c2c(nc3ccccc13)CCC2,-23.1
17,Cc1ccc(NC(=Nc2ccc(Br)cc2)N2CCOCC2)cc1C,-63.8
18,COc1ccc(C(C)NC(=S)NCc2ccc(F)cc2)cc1OC (stereo not shown),-5.63
19,CCCC(=O)Oc1ccc(N(C(=O)CCC)S(=O)(=O)c2cccs2)cc1,10.9
20,O=C(NCc1ccco1)C1CCN(S(=O)(=O)c2ccc(-n3cnnn3)cc2)CC1,-70.5
21,Cc1ccc(-c2ccc(/C=N/c3ncn[nH]3)o2)cc1Cl,11.6
22,C=CCn1c(O)c(C(CC)=Nc2cccc(C(=O)O)c2)c(=O)[nH]c1=O,11.6
23,COc1ccc(-c2c[n+]3c4n2CCCCC4=C(c2ccccc2)C3)cc1.[Br-],-75.1
24,N/C(=N\OC(=O)c1cccc(Br)c1)c1ccc([N+](=O)[O-])cc1,17.7

row,SMILES,"hERG current change (%, negative = inhibition) at 10uM [%]"
1,CCOc1cccc(N2CCN(CCNC(=O)Nc3ccc(C)cc3)CC2)c1C,-57
2,CCOC(=O)C1CCCN(C(=O)CSc2nccn2C)C1 (stereo not shown),-0.344
3,CN(c1ccc(C(=O)N2CCN(Cc3ccc4c(c3)OCO4)CC2)cc1)S(=O)(=O)c1ccccc1,-38.3
4,Cc1ccc(S(=O)(=O)N2CCC(N3CCCCCC3)CC2)cc1,-23.2
5,C=C(C)C(=O)Nc1cccc(C2=NOC3(C2)C[C@@H](C(N)=O)N(C(=O)c2cc([N+](=O)[O-])cc([N+](=O)[O-])c2C)C3)c1 (stereo partly shown),1.96
6,CC1=CN2CC(O)CN=C2C=C1.Cl (stereo not shown),-1.57
7,CC(C)(C)c1ccc(C(=O)NNC(=O)c2ccncc2)cc1,15.5
8,CCCOc1cccc(C(=O)N2CCN(C(=O)C3CCCO3)CC2)c1 (stereo not shown),7.15
9,CN(C)S(=O)(=O)c1cc(NC2CC(=O)N(c3ccc(F)cc3)C2=O)ccc1Cl (stereo not shown),-51.1
10,O=C1N[C@@H](Cc2cn(S(=O)(=O)c3ccccc3)c3ccccc23)C(=O)N[C@H]1Cc1ccccc1,14.9
11,CC(=O)c1c(N)n(C)c(=O)n(C)c1=O,-4.24
12,Cn1cnnc1SCC(=O)Nc1ccccc1C(=O)NC1CCCC1,11.8
13,Cc1cc(N2C(=O)c3ccc(C(=O)Nc4ccccc4O)cc3C2=O)no1,14.1
14,CCc1ccc(-c2cc(C)no2)cc1S(=O)(=O)Nc1cc(C)on1,10.3
15,O=C(NCCCN1CCCC1)c1ccc(CS(=O)(=O)c2c(Cl)cccc2Cl)o1,-10.5
16,O=C(COC(=O)c1ccc(Br)cc1)Nc1cccnc1Cl,-3.51
17,CC(C)CNC(=S)N1CCC(c2nc(-c3ccc(F)cc3)no2)CC1,-59.1
18,Cn1ncc(Br)c1C(=O)N1CCCC1,19
19,NC(=O)[C@@H]1CCCN1Cc1nc(Cc2ccccc2F)no1,7.29
20,Br.COc1ccc(-c2nc(NC3=NCCCCC3)sc2C)cc1,-26.6
21,O=C(CC1CCCC1)Nc1cc(S(=O)(=O)N2CCOCC2)ccc1O,4.05
22,Cc1c(NC(=S)NC(NC(=O)C(C)C)C(Cl)(Cl)Cl)c(=O)n(-c2ccccc2)n1C (stereo not shown),-1.45
